# Screening results deposited in PubChem BioAssay by several laboratories.
# KLF5 inh – KLF5 expression inhibitors, primary screen, DLD-1 cells, luminescence | DLD-1 KLF5 promoter-luciferase reporter | inhibition, % at 5 µM | 290,000 tested, 0.23% active | AID 1700, 2009;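 active = inhibition above a per-plate limit of that plate's mean compound inhibition plus 3 SD, cut at about 60% in these data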;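 also: 0% = DMSO wells and 100% = LY294002 at 200 µM; higher means less KLF5 promoter-driven luciferase light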
# BaF3 parental – parental Ba/F3 cell viability inhibition, counter-screen for JAK2V617F inhibitor project, murine pro-B, CellTiter-Glo luminescence; CellTiter-Glo ATP luminescence; inhibition, % at 5.6 µM; 220,000 tested, 1.1% active;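 active = inhibition above a per-campaign cutoff, the mean inhibition of all tested compounds plus 3 SD, cut at about 27% in these data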;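 also: 0% = DMSO wells and 100% = JAK Inhibitor I control wells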
# aSyn UTR inh – MLPCN primary screen, SNCA 5' untranslated region; alpha-synuclein 5'UTR reporter, inhibitor activity; inhibition, % (tested at 7.5 µM); AID 1813, 2009; 300,000 tested, 0.82% active; in the data active = inhibition above about 60%;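 also: H4 neuroglioblastoma cells stably carrying SNCA 5'UTR luciferase fusion; 0% = DMSO wells and 100% = positive control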
# Ba/F3 V617F tox – reduced viability of JAK2V617F-dependent Ba/F3 cells, primary screen, JAK2V617F inhibitor project, cell-based, Ba/F3 EpoR-JAK2V617F, luminescence; 220,000 tested, 1.1% active; inhibition, % at 5.6 µM; ATP luminescence;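 active = inhibition above the campaign mean plus 3 SD over all tested compounds, cut at about 24% in these data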;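 also: cytokine-independent growth of Ba/F3 cells driven by EpoR plus mutant JAK2; 0% = DMSO-treated cells and 100% = JAK inhibitor I control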
# IEC-6 tox – cytotoxicity in IEC-6 intestinal epithelial cells, primary screen, cytotoxicity control for KLF5 inhibitor project, cell-based, luminescence. AID 1825, 2009. IEC-6 cytotoxicity, luminescence viability. inhibition, % at 5 µM. 290,000 tested, 0.78% active; in the data active = inhibition above about 22%;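 also: 0% = plate median of test compound wells and 100% = cytotoxic reference compound wells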
# APP 5UTR inh – inhibitors of APP translation via 5'UTR reporter, primary screen, APP 5'UTR luciferase, SH-SY5Y cells | SH-SY5Y APP 5'UTR-luciferase reporter, luminescence | inhibition, % at 2 µM | 190,000 tested, 0.82% active | AID 1285, 2008;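 active = inhibition above a set limit, derived from the sample mean plus 3 SD, cut at about 45% in these data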
# BaF3 tox 2 – parental Ba/F3 cell viability inhibition, counter-screen for JAK2V617F inhibitor project, murine pro-B, CellTiter-Glo luminescence; 580 tested, 31% active; inhibition, % at 5.6 µM; cells kept alive by added IL-3; AID 1520, 2009; shares compounds with Ba/F3 V617F tox;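 active = cell growth inhibition above the hit limit set in the earlier mutant JAK2 cell screen, cut at about 27% in these data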;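 also: plate controls were DMSO-treated cells for no effect and JAK Inhibitor I control wells for full effect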
# JAK2V617F confrm – viability loss in Ba/F3 EpoR-JAK2V617F cells, confirmation, JAK2V617F inhibitor project, cell-based, luminescence, triplicate; shares compounds with Ba/F3 V617F tox; CellTiter-Glo luminescence; inhibition, % at 5.6 µM; 580 tested, 66% active;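 active = mean inhibition above the hit cutoff derived in the earlier primary screen, cut at about 25% in these data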;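 also: 0% = DMSO-treated cells and 100% = JAK inhibitor I control wells; higher means lower luminescence from reduced cell ATP and viability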
# The depositor's hits bear a star; . = no result given. Hits are enriched below; roughly 2.2% of the tested compounds scored in any of these assays.
SMILES,KLF5 inh,BaF3 parental,aSyn UTR inh,Ba/F3 V617F tox,IEC-6 tox,APP 5UTR inh,BaF3 tox 2,JAK2V617F confrm
Nc1ccc(Sc2ccccc2)nc1,.,.,10.9,.,.,.,.,.
Cc1ccc(S(=O)(=O)N(Cc2c(F)cccc2Cl)C(=O)N2CCN(C)CC2)cc1,.,.,7.4,.,.,.,.,.
Oc1[nH]c2ccccc2c1N=Nc1nc(Nc2ccccc2)nc(N2CCOCC2)n1,-16.8,-12.2,-2.4,-1.3,0.6,.,.,.
Cc1ccc(NC(=S)N(CCN(C)C)Cc2cc3cccc(C)c3[nH]c2=O)cc1,5.1,22.5,-60.1,43.0*,10.9,13.4,26.4,39.0*
O=C1C=CC(=O)N1CCNc1ncc(C(F)(F)F)cc1Cl,-3.0,-0.9,10.2,47.8*,17.1,73.8*,-1.4,82.3*
Cc1ccc(C)c(N2CCN(S(=O)(=O)c3ccc4c(c3)NC(=O)CS4)CC2)c1,15.8,.,2.0,.,0.3,.,.,.
CCOC(=O)c1ccc(Oc2nc(OC)cc(OC)n2)cc1,-11.8,2.9,8.7,4.9,-1.5,7.3,.,.
CCOc1ccc(C(=O)N(Cc2ccc(OC)cc2)Cc2cc3cc(OC)ccc3[nH]c2=O)cc1,-17.9,3.8,13.2,46.5*,-2.7,-20.1,-2.6,-3.1
Oc1ccc(/C=N/Nc2nc(N3CCCC3)nc(N3CCCC3)n2)cc1O,-11.4,4.7,-24.4,45.9*,1.3,-7.2,70.8*,98.0*
CCOC(=O)C(C)Oc1cccc2c(=O)n(CC(=O)Nc3ccc4c(c3)OCCO4)ccc12 (stereo not given),0.3,2.9,15.0,-2.4,-2.1,15.2,.,.
CCN1CCN(S(=O)(=O)c2cc3c(cc2Cl)NC(=O)CO3)CC1,-30.9,.,-15.6,.,-10.0,.,.,.
FC(F)(F)c1n[nH]c(=S)n1/N=C/c1ccco1,6.3,0.3,9.3,35.5*,-4.4,11.3,-7.7,-10.0
O=C(NC1CCCCCC1)c1c2c(nc3ccccc13)CCN(Cc1ccccc1)C2,-12.9,3.4,-56.8,-2.4,-2.1,-12.9,.,.
CCOC(=O)N1CCN(C(=O)c2cc(-c3ccc(OCC)cc3)nc3ccccc23)CC1,6.1,20.4,-12.5,68.2*,23.9*,78.4*,69.2*,94.0*
COc1ccc(NC(=O)C(NC(=O)c2ccccc2)C(C)C)cc1 (stereo not given),-18.0,6.9,-21.8,-0.9,-4.7,13.3,.,.
CCn1c2ccccc2c2cc(NC(=O)COc3ccccc3OC)ccc21,-12.5,9.8,24.4,4.3,12.8,35.6,.,.
CCOC(=O)c1cnc(COc2ccc(OC)cc2)[nH]c1=O,-13.5,-0.2,-16.8,-0.3,-0.7,.,.,.
[O-][n+]1ccccc1SCc1ccccc1,.,.,2.4,.,.,.,.,.
Cc1ccc(OCCOC(=O)Cn2nc(C)c([N+](=O)[O-])c2C)cc1,15.8,8.1,-3.9,26.1*,3.4,21.4,2.1,3.1
O=C(Nc1nc(-c2ccc(Cl)cc2Cl)cs1)C1CCCO1 (stereo not given),-26.2,0.4,-27.1,27.5*,-0.7,0.6,-1.4,1.6
Cc1ccc(Cl)cc1N1CCN(CC(O)COCc2ccco2)CC1 (stereo not given),-14.3,10.0,-15.3,98.5*,5.7,-28.2,-6.0,0.1
Cc1[nH]c(=O)nc2c1CCC2,-14.8,0.2,-4.0,30.1*,2.3,-20.0,-7.0,-10.2
Cn1cccc1C(=O)NNC(=O)COc1ccccc1F,-107.6,.,-87.1,.,0.7,.,.,.
c1ccc(Nc2ncnc3sccc23)cc1,-24.6,.,-16.7,.,10.1,.,.,.
Cc1sc2nc(SCC(=O)N(C)c3ccccc3)n(C)c(=O)c2c1C,-1.3,.,-24.3,.,2.8,.,.,.
SMILES,KLF5 inh,BaF3 parental,aSyn UTR inh,Ba/F3 V617F tox,IEC-6 tox,APP 5UTR inh,BaF3 tox 2,JAK2V617F confrm
COc1ccc(S(=O)(=O)N[C@@H](CSCc2ccccc2)C(=O)O)cc1,-1.6,.,.,.,-5.5,.,.,.
CC(=O)CSc1ccc(-c2nc3ccccc3[nH]2)cn1,-13.2,.,-72.0,.,20.1,.,.,.
CCOC(=O)Cn1c2c(c(=N)c3ccccc31)CCC2,-21.1,5.4,-10.8,-4.0,-1.7,-7.9,.,.
O=C(CSc1nnnn1-c1ccc(F)cc1)c1ccc(O)c(O)c1,5.8,-11.0,-38.7,31.6*,7.6,15.1,2.9,80.4*
O=S(=O)(CCSc1nc2ccccc2o1)c1nc2ccccc2s1,13.0,25.6,-28.1,82.9*,0.4,12.7,29.3*,98.8*
COC(=O)c1[nH]c2ccc(Br)cc2c1NC(=O)CN1CCN(C2CCCCC2)CC1,-22.8,11.0,75.1*,45.9*,9.3,-7.6,2.4,4.4
CC(C)(C)c1cc(NC(=O)CCl)n(-c2ccccc2)n1,1.5,-9.1,-59.9,30.4*,-7.5,.,-4.6,81.1*
O=C(COC(=O)C(c1ccccc1)c1ccccc1)NCc1ccco1,-0.5,4.8,3.5,-2.1,-2.6,5.3,.,.
CCc1ccc(NC(=O)c2ccccc2NC(=O)C2CCCO2)cc1 (stereo not given),-121.9,2.6,-244.4,-4.8,-1.1,-112.7,.,.
CC(=O)Oc1ccc(OC(C)=O)c(SCCCCCCl)c1,-27.7,4.0,-60.2,84.7*,1.1,83.1*,102.0*,97.0*
Cn1nnnc1Sc1ncnc2scc(-c3ccccc3)c12,-11.4,-6.5,-59.1,-2.3,14.2,7.8,.,.
O=[N+]([O-])c1cccc(S(=O)(=O)N2CCN(c3ccccn3)CC2)c1,-37.2,.,2.8,.,4.2,.,.,.
Cc1ccc(O)c(NC(=O)C2CCCCC2)c1,-23.3,19.9,-27.3,24.9*,-0.1,.,17.6,50.1*
CC(=O)c1cc2c(cc1NS(=O)(=O)c1ccc3c(c1)OCCO3)OCO2,-4.4,3.9,24.5,-0.7,-3.5,0.6,.,.
COc1ccc(CCN(C)C(=O)C2CCN(Cc3cccc(OC)c3OC)CC2)cc1OC,-22.5,-0.9,25.8,31.2*,2.3,-21.7,-1.3,-1.8
CN(C)c1nc(N2CCN(c3ccc(F)cc3)CC2)c(C#N)c(=O)o1,-1.8,13.3,33.6,27.9*,-0.3,4.4,-2.5,-7.9
CNC(=O)c1nnsc1S(=O)c1ccc(Cl)cc1 (stereo not given),8.0,3.0,-48.9,43.6*,3.9,86.5*,8.0,70.1*
O=C(c1ccc(Br)s1)N1CCN(c2ccccn2)CC1,-24.7,.,-17.0,.,-6.7,.,.,.
Cc1ccc(CNC(=O)CN(C(=O)C2(C)CC(=O)N=C3C=CC=CN32)c2ccc(F)cc2)cc1 (stereo not given),-8.1,.,-7.2,.,-1.1,.,.,.
CCOc1ccc(-c2cc(C(=O)N3CCN(C)CC3)c3ccccc3n2)cc1,-54.4,6.9,-135.9,0.6,-1.9,-36.8,.,.
